Screening data: PubChem, National Center for Advancing Translational Sciences (NCATS)
NPC1 prom act = NPC1 promoter activation; actives 2.4% (n = 320,000); AID 485313; Huh7 NPC1 promoter luciferase reporter, 24 h; Potency, µM (titrated, usually from 9.22 µM), without a hit: at the highest dose activation, most hits filed as activators; also: % of control where 0% means no effect; nearly all actives have a fitted effect of over 60% in size
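In 1536-well qHTS, Huh7 cells harboring an NPC1 promoter–luciferase construct received compound for 24 h; activation was quantified by luminescence following luciferase reagent addition.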
Rab9 promoter act = activates the Rab9 promoter. AID 485297. Huh7 Rab9 promoter-luciferase reporter, luminescence, 24 h. Potency, µM (series often up to 9.22 µM), for inactives: at the top dose activation, negative = inhibition, usual class: activators. actives 2.8% (n = 320,000); also: % of control where 0% means no effect; nearly all actives have a fitted effect of over 60% in size
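Luciferase signal after 10 min detection reagent at ambient indicates Rab9 promoter upregulation; stably transfected Huh7 cells were treated 24 h with compound in DMSO at 37 °C, 5% CO2.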
FLuc modulator = firefly luciferase modulation, counter-screen for miR-21 project; Potency, µM (top dose mostly 57.5 µM), for inactives: at the top dose activity change, negative = inhibition, actives largely listed as inhibitors; purified FLuc, Km substrates, luminescence inhibition; AID 588342; actives 6.9% (n = 360,000);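 also: plate controls were vehicle for no effect and reference inhibitor for full effect; nearly all actives have a fitted effect of over 55% in size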
Target sequence (P08659 whole entry, looked up): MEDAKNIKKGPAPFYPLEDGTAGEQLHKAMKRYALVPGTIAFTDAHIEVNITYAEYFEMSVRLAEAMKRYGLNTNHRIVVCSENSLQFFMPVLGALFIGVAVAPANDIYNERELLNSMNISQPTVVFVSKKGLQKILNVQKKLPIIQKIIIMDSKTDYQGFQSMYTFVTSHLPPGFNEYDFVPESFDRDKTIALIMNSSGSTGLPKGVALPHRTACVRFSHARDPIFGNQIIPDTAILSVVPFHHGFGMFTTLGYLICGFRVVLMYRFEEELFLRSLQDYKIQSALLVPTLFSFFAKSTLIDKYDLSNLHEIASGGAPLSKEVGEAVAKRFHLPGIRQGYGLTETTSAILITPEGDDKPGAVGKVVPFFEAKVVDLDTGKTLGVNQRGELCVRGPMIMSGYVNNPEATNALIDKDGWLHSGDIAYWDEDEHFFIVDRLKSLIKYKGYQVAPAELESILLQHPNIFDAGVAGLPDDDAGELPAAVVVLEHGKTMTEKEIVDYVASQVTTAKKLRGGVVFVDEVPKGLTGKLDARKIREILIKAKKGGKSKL
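Biochemical qHTS of compounds, final roughly 60 µM downward over six points, against 10 nM purified firefly luciferase using Km concentrations of substrates (10 uM D-luciferin, 10 uM ATP) in Tris acetate pH 7.5 buffer; luminescence output.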
SMN2 splice enh = enhancers of SMN2 splice variant expression; HEK293 SMN2-luciferase splicing reporter, luminescence, 30-36 h; Potency, µM (titrated, usually from 46.1 µM), for inactives: at the top dose activity change, positive = activation, usual class: activators; actives 2.8% (n = 210,000); AID 1458; also: % of control where 0% means no effect; nearly all actives have a fitted effect of over 55% in size
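HEK293 cells carry an SMN2 minigene-luciferase reporter in which exon 7 inclusion puts luciferase in frame. Cells were seeded at 2000 cells/well, attached for 10-12 hours, then exposed to compounds for 30-36 hours at 37C before ONE-Glo luminescence.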
ELG1 genotox = genotoxicity induction in ELG1-luciferase HEK293T cells; AID 504466; actives 1.3% (n = 330,000); HEK293T ELG1-luciferase reporter, luminescence, 16 h; Potency, µM (titrated, usually from 46 µM), for the others: top-dose activity change, positive = activation, usual class: activators; also: % of control where 0% means no effect; nearly all actives have a fitted effect of over 60% in size
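Genotoxic stress is detected as increased luminescence from luciferase-tagged ELG1 in HEK293T cells, measured with ONE-Glo after a 16 hr treatment at 37 °C.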
p53 reactivator = re-activators of mutant p53. H1299 p53-A138V BP100-luciferase reporter, luminescence, 24 h. Potency, µM (highest dose often 92.2 µM), for inactives: at the highest dose activity change, positive = activation, hits mostly activators. actives 0.063% (n = 320,000); also: % of control where 0% means no effect; nearly all actives have a fitted effect of over 45% in size
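p53-null H1299 cells stably carrying temperature-sensitive p53-A138V and a BP100-luciferase reporter were pinned with compounds (4-point, 1:5 series) and held 24 hrs at 37 deg C. Luminescence was read 10 min after detection reagent.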
Active calls of the source: *; ? = inconclusive; / = not tested or not shown; [ ] = dose if it differs, or a comment. Rows were chosen to be rich in hits. Some 7.4% of all compounds tested hit in one or more screens of this group. Calls follow the shape of the dose curve; as a rule, active = well fitted curve in the direction sought with a large enough effect; inconclusive = small, poorly fitted or top-dose-only effect, or another doubt; inactive = no such curve, though single readings can be large; an effect the other way counts as inactive or inconclusive. Potency is read from the fitted curve at half-maximal effect.

SMILES | NPC1 prom act | Rab9 promoter act | FLuc modulator | SMN2 splice enh | ELG1 genotox | p53 reactivator
COc1ccc(C2c3ccc4ccccc4c3Oc3ncn(CCN(C)C)c(=N)c32)cc1 (stereo not given) | -0.1% | 0.6%[1.84 µM] | 4.5% | / | 4.0% | -1.6%
O=C(Nc1ccc2c(c1)CCCN2C(=O)c1cccs1)c1ccccc1Cl | / | / | -18.1% | / | / | /
CC(C)(C)c1ccc(/C=N/Nc2ccc(C(=O)O)cc2)cc1 | -18.8% | -15.7% | 0.19µM* | -90.6%[1.84 µM] | ? | 13.9%
CCc1nc2c(oc3ccccc32)c(=O)[nH]1 | 24.0% | 22.5% | ? | 6.4% | 5.4% | 7.0%
COc1ccc(-c2cc(C(=O)Nc3cccc(C(C)=O)c3)no2)cc1 | 22.7% | 10.2%[1.84 µM] | ? | 9.8% | 17.1% | 0.4%
O=C(c1cc(-c2ccc(Cl)c(Cl)c2)on1)N1CCCCCC1 | 2µM* | 2.82µM* | 4.78µM* | / | ? | ?
CC(C)c1ccc(-c2csc(NC(=O)c3cccs3)c2C(=O)O)cc1 | 19.9% | 1.6% | 16.9µM* | / | -12.3% | ?
CCc1ccc2[nH]c(C(=O)Nc3ccc4c(c3)OCO4)cc2c1 | ? | 25.9% | 2.69µM* | / | 14.0% | 9.1%
O=[N+]([O-])c1cc(N(CCO)CCO)ccc1NCCO | / | / | / | -11.0% | / | /
Cc1ccc(-c2cc(-c3ccccc3[N+](=O)[O-])[nH]n2)c(O)c1 | ? | 3.55µM* | ? | 17.8µM* | ? | 20.6%
CC(C)NC(=O)c1ccc2c3n(nc2c1)-c1ccccc1CO3 | 0.282µM* | ? | 0.426µM* | / | ? | 3.3%
CC(C)CC(NC(=O)C1CCC(C)CC1)C(=O)Nc1ccc2c(c1)OCCO2 (stereo not given) | 22.2% | 27.0% | 16.9µM* | 6.9% | ? | ?
Cc1ccc(N2C(=O)CSC23C(=O)N(CC(=O)NCc2ccccc2)c2ccccc23)cc1 (stereo not given) | / | / | -11.6% | / | / | /
CCOc1ccc(NC(=O)c2cccc3c2C(=O)N(Cc2cccnc2)C3)cc1 | 0.9% | 5.1% | 8.49µM* | 17.9% | ? | -15.0%
Cc1cc(/C(N)=N/OC(=O)Nc2ccccc2)no1 | 23.3% | ? | ? | / | 9.5% | 9.8%
c1ccc(-c2nccc(-c3ccco3)n2)nc1 | 0.7% | -1.8% | -18.7% | 12.7% | 0.5% | ?
CSc1ncc(-c2ccc(Cl)cc2)[nH]1 | 3.16µM* | 3.16µM* | 9.53µM* | / | ? | 7.8%
CN(C)/C=C1/C(=O)N(c2ccc([N+](=O)[O-])cc2)N=C1c1ccccc1 | ? | ? | 7.57µM* | 10µM* | ? | ?
COc1cc(/C=N/NS(=O)(=O)c2ccc(C(C)(C)C)cc2)cc([N+](=O)[O-])c1O | -0.8% | 1.8% | ? | / | 5.3% | -1.4%
COc1ccc(NC(=O)Cn2nc(C(F)(F)F)c3c2CCCC3)c(OC)c1 | 0.0% | -3.1% | -2.5% | -35.2% | -6.8% | -4.7%
CC(C1OC(C)(C)C(O)C1O)C1CC[C@@]2(C)C3=CCC4C(C)(C)C(=O)CC[C@]4(C)C3CC[C@@]12C (stereo not given in full) | / | / | / | -14.6% | / | /
COc1ccc(C(=O)Nc2ccc(C3CC3(Cl)Cl)cc2)cc1 (stereo not given) | 25.0% | ? | 1.51µM* | / | 13.6% | 7.6%
O=C1CCN(Cc2ccccc2)CCN1CCSc1ccccc1 | ? | 4.47µM* | 13.5µM* | / | ? | /
COc1ccc(/C=N/NC(=O)Cc2cccs2)cc1 | ? | ? | 16.9µM* | / | ? | 8.2%
Cc1ccc(NC(=O)c2cnn(-c3ccccc3)c2C)c(C)c1 | 2.51µM* | 3.16µM* | 12µM* | / | ? | /
O=Cc1cc2cc3c(cc2nc1Cl)OCCO3 | 3.0% | 11.1% | -15.0% | / | ? | 3.5%
COc1ccc(NC(=O)c2oc3ccccc3c2NC(=O)c2cc(OC)c(OC)c(OC)c2)cc1 | / | / | -1.2% | -1.7% | / | /
